Measured values as given in PubChem BioAssay (EPA / NIEHS).
Results filed as inconclusive are left out. Calls of active or inactive are those of the source. Rule for the calls, unless noted: active = hit-call score of the fitted dose curve at least 0.9, where 1 is the maximum; inactive = score below 0.9.

Legend:
[1] = target: Glucocorticoid receptor (Homo sapiens) (UniProt P04150); assay: ATG_GR_TRANS: Attagene TRANS-FACTORIAL HepG2 Assay for human Glucocorticoid Receptor (GR) (AID 2282978; active = hit-call score of the fitted dose curve at least 0.9, where 1 is the maximum;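 note: activators score as hits since higher reporter transcript over DMSO is fitted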); details: HepG2 Attagene TRANS GR reporter, mRNA transcription
Sequence of Glucocorticoid receptor (Homo sapiens) (P04150 whole entry, looked up, the tested form may be a part): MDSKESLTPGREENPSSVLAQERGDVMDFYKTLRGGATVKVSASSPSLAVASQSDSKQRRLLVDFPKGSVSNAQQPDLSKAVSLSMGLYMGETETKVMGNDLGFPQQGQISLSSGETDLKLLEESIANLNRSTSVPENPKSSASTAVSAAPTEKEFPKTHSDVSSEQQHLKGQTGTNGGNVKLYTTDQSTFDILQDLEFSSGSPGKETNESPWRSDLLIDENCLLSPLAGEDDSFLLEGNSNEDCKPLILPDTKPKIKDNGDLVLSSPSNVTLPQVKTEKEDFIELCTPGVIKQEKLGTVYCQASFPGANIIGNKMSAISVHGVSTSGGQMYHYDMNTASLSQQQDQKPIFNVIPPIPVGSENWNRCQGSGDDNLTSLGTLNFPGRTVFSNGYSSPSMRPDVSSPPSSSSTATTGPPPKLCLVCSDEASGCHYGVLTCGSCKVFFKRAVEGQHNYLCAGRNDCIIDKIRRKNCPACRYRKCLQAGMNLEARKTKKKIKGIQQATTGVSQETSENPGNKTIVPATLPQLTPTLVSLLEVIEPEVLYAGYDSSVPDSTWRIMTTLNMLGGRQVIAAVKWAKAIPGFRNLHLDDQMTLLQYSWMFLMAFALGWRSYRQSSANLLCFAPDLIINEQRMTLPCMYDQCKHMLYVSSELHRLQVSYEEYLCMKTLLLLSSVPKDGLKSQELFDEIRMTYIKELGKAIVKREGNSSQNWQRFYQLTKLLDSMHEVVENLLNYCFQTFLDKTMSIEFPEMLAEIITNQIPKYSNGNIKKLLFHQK
Summary of the method: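 Fluorescent capillary-electrophoresis quantitation of reporter mRNA is the readout, taken 24 h after dosing human HepG2 cells carrying transiently transfected GAL4-UAS reporter units activated by chimeric NR-GAL4 fusions; activity scored as induction over DMSO.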

[2] = target: Oxysterols receptor LXR-alpha (Homo sapiens) (UniProt Q13133); assay: ATG_LXRa_TRANS: Attagene TRANS-FACTORIAL HepG2 Assay for human Liver X Receptor alpha (LXRa) (AID 2282980; active = hit-call score of the fitted dose curve at least 0.9, where 1 is the maximum); details: HepG2 Attagene TRANS reporter, LXRa transactivation
Sequence of Oxysterols receptor LXR-alpha (Homo sapiens) (Q13133 whole entry, looked up, the tested form may be a part): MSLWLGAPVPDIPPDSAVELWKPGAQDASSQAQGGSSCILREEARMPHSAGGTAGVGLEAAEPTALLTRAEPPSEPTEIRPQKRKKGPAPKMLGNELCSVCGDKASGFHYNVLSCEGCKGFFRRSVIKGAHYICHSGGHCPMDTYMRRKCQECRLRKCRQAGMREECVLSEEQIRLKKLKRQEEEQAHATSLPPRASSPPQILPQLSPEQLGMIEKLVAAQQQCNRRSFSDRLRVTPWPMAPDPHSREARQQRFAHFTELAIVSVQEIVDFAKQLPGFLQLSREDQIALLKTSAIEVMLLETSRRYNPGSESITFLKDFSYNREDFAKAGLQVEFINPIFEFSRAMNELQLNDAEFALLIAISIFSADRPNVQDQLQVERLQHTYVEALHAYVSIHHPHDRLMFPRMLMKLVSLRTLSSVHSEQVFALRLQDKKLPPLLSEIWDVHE
Summary of the method: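 Transfect HepG2 with GAL4-UAS multiplex reporter constructs (TRANS format, chimeric receptor-GAL4); treat 24 h; extract RNA, reverse-transcribe, PCR-amplify, FAM-label, HpaI-digest; resolve fragments by capillary electrophoresis. Upward response vs DMSO.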

[3] = target: Oxysterols receptor LXR-beta (Homo sapiens) (UniProt P55055); assay: ATG_LXRb_TRANS: Attagene TRANS-FACTORIAL HepG2 Assay for human Liver X Receptor beta (LXRb) (AID 2282981; active = hit-call score of the fitted dose curve at least 0.9, where 1 is the maximum); details: HepG2 Attagene TRANS GAL4-LXRb reporter, mRNA
Sequence of Oxysterols receptor LXR-beta (Homo sapiens) (P55055 whole entry, looked up, the tested form may be a part): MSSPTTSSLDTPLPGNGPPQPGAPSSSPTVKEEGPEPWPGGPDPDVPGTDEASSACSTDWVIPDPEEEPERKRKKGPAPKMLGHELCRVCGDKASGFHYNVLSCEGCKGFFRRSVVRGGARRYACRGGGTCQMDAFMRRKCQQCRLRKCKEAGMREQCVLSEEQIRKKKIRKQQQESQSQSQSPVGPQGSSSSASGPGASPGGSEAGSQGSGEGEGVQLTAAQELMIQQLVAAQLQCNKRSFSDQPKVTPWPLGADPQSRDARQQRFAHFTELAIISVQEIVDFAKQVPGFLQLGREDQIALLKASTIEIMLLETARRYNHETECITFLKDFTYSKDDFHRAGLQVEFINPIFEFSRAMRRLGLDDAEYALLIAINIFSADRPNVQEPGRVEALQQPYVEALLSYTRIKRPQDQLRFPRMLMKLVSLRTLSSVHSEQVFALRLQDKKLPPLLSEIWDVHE
Summary of the method: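 Liver-derived HepG2 cells transfected with Gal4-responsive reporters were dosed for 24 h. Activation was scored as rise in reporter mRNA, by RT-PCR and capillary electrophoresis, above DMSO baseline.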

[4] = ATG_M_06_TRANS: Attagene TRANS-FACTORIAL HepG2 Assay for M06 Transcription Factor (Internal Marker) (AID 2282983; active = hit-call score of the fitted dose curve at least 0.9, where 1 is the maximum); details: HepG2 Attagene TRANS M06 internal marker reporter
Summary of the method: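 Background control endpoint: reporter mRNA from transiently transfected HepG2 after 24 h dosing, detected by RT-PCR with capillary electrophoresis fluorescence. Analysed for gain versus DMSO.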

[5] = target: Nuclear receptor subfamily 4 group A member 2 (Homo sapiens) (UniProt P43354); assay: ATG_NURR1_TRANS: Attagene TRANS-FACTORIAL HepG2 Assay for human Nuclear Receptor Related Protein 1 (NURR1) (AID 2282985; active = hit-call score of the fitted dose curve at least 0.9, where 1 is the maximum); details: HepG2 Attagene TRANS reporter, mRNA readout
Sequence of Nuclear receptor subfamily 4 group A member 2 (Homo sapiens) (P43354 whole entry, looked up, the tested form may be a part): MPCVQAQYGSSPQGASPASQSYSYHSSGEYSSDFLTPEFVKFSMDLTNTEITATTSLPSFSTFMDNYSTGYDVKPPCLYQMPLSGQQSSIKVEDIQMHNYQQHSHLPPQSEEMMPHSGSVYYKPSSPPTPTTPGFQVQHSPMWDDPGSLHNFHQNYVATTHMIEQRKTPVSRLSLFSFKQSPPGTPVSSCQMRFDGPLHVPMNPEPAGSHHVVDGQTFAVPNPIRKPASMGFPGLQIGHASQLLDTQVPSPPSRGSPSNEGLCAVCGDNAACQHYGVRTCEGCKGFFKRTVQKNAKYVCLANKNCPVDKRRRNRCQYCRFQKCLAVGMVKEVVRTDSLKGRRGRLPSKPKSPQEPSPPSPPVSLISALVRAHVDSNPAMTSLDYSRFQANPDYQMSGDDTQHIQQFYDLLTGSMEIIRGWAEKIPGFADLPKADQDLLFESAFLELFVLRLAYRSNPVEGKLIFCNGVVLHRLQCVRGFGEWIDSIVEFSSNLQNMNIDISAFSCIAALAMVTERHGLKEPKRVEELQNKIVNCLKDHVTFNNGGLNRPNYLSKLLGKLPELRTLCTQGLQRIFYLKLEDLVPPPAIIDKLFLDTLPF
Summary of the method: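 Chimeric NR-Gal4 proteins were expressed in human HepG2 cells bearing GAL4-UAS reporter units, and induced reporter mRNA was quantified 24 h post-dosing by RT-PCR and capillary electrophoresis.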

[6] = target: Transcriptional activator Myb (Homo sapiens) (UniProt P10242); assay: ATG_Myb_CIS: Attagene CIS-FACTORIAL HepG2 Assay for human Myeloblastosis (Myb) Proto-Oncogene Transcription Factor (AID 2282986); details: HepG2 Attagene CIS-FACTORIAL Myb reporter transcription; actives raise or lower the signal
Sequence of Transcriptional activator Myb (Homo sapiens) (P10242 whole entry, looked up): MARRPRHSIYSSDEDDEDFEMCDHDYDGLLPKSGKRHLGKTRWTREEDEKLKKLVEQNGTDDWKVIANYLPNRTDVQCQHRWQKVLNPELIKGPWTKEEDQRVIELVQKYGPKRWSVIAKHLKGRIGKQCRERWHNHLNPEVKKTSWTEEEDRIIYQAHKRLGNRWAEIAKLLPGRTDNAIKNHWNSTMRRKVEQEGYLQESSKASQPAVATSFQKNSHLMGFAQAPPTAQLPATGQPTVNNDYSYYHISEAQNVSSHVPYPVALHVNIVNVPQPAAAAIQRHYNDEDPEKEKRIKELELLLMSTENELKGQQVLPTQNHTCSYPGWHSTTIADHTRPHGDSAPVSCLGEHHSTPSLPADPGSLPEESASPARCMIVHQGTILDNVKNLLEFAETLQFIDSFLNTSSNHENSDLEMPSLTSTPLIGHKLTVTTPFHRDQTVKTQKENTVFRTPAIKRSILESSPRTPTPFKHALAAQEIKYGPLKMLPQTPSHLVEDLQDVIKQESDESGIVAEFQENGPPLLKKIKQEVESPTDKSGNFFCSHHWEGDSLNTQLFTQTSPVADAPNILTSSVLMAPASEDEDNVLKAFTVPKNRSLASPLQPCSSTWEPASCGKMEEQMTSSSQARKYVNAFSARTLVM
Summary of the method: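 Reporter transcript levels, quantified by fluorescent RT-PCR and capillary electrophoresis, serve as the read-out. Transfected HepG2 cells carrying cis-promoter reporter units are dosed for 24 hours, and curves are fitted bidirectionally against DMSO controls.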

[7] = target: Nuclear respiratory factor 1 (Homo sapiens) (UniProt Q16656); assay: ATG_NRF1_CIS: Attagene CIS-FACTORIAL HepG2 Assay for human Nuclear Respiratory Factor 1 (NRF1) Orphan Gene (AID 2282987); details: HepG2 NRF1 cis-element reporter, Attagene multiplex; actives raise or lower the signal
Sequence of Nuclear respiratory factor 1 (Homo sapiens) (Q16656 whole entry, looked up): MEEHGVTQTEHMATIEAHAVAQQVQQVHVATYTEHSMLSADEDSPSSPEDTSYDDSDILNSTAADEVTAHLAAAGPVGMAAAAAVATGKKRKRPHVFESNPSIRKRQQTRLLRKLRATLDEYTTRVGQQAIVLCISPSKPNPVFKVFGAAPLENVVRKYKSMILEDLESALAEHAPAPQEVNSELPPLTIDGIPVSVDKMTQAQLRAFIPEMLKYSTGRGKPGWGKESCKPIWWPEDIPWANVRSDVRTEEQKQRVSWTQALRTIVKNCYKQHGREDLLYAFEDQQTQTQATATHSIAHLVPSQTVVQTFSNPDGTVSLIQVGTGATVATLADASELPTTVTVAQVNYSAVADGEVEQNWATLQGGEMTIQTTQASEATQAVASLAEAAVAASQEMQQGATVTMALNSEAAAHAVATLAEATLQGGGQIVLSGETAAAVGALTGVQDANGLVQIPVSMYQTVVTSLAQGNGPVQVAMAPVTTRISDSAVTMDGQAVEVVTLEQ
Summary of the method: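 Multiplexed cis-reporter assay, HepG2 cells, 24 h treatment. Total RNA → oligo(dT) RT → PCR with reporter-specific primers → 6-FAM primer extension → HpaI cut → CE. Bidirectional fit vs DMSO.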

[8] = ATG_NFI_CIS: Attagene CIS-FACTORIAL HepG2 Assay for human Nuclear Factor I (NFI) (AID 2282989); details: HepG2 cis-regulatory reporter, NFI response element transcription; actives raise or lower the signal
Summary of the method: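 HepG2 cells transiently transfected with cis-element-driven multiplexed reporter transcription units, dosed for 24 h. Reporter mRNA quantified by RT-PCR, fluorescent labelling, HpaI digestion and capillary electrophoresis; bidirectional fit versus DMSO baseline.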

[9] = target: Myc proto-oncogene protein (Homo sapiens) (UniProt P01106); assay: ATG_Myc_CIS: Attagene CIS-FACTORIAL HepG2 Assay for human Myelocytomatosis (Myc) Proto-Oncogene Transcription Factor (AID 2282990); details: HepG2, Attagene cis-reporter transcription factor activity; actives raise or lower the signal
Sequence of Myc proto-oncogene protein (Homo sapiens) (P01106 whole entry, looked up): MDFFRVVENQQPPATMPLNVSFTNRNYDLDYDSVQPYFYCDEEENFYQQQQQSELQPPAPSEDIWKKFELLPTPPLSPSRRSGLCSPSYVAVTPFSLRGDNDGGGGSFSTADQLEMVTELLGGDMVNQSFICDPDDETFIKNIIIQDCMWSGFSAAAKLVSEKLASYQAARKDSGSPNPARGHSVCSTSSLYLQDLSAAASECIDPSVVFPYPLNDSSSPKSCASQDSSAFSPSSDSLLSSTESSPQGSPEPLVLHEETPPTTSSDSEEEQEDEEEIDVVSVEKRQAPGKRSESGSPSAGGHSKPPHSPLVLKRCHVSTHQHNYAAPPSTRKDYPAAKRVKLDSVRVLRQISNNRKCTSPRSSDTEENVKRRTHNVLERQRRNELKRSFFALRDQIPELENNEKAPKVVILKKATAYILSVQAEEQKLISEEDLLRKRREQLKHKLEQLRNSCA
Summary of the method: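 Multiplexed cis-reporter transcription in HepG2 cells after 24 h chemical treatment. Reporter mRNA measured by RT-PCR and capillary electrophoresis fluorescence; activity fitted bidirectionally against DMSO control.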

[10] = ATG_NF_kB_CIS: Attagene CIS-FACTORIAL HepG2 Assay for human Nuclear Factor Kappa B (NF-kB) (AID 2282991); details: HepG2 Attagene cis-factorial NF-kB reporter mRNA; actives raise or lower the signal
Summary of the method: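 Transient MRTU transfection of human HepG2 liver cells → 24 h chemical exposure → total RNA, oligo(dT) RT → PCR, 6-FAM primer extension, HpaI digest 2 h 37 C → CE fragment analysis. Bidirectional fitting, DMSO negative control.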

[11] = ATG_NRF2_ARE_CIS: Attagene CIS-FACTORIAL HepG2 Assay for human Nuclear Factor Erythroid 2 Related Factor 2 (NFR2) response to Antioxidant Response Elements (ARE) (AID 2282992); details: HepG2 Attagene ARE/NRF2 reporter, transcription factor activity; actives raise or lower the signal
Summary of the method: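 Using transiently transfected HepG2 cells exposed for 24 h, reporter mRNA levels were determined by RT-PCR with fluorescent primer extension and capillary electrophoresis, analysed for gain or loss of signal against DMSO.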

[12] = ATG_Oct_MLP_CIS: Attagene CIS-FACTORIAL HepG2 Assay for human Octamer-Binding Transcription Factor (Oct) (AID 2282993); details: HepG2 Attagene cis-factorial Oct reporter, mRNA; actives raise or lower the signal
Summary of the method: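 HepG2 cells transiently transfected with cis-promoter-driven multiplexed reporter transcription units, dosed for 24 h. Reporter mRNA quantified by RT-PCR, fluorescent labelling, HpaI digestion and capillary electrophoresis; bidirectional fits versus DMSO baseline.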

[13] = target: Cellular tumor antigen p53 (Homo sapiens) (UniProt P04637); assay: ATG_p53_CIS: Attagene CIS-FACTORIAL HepG2 Assay for human p53 Transcription Factor (AID 2282994); details: HepG2 p53 cis-element reporter, Attagene mRNA; actives raise or lower the signal
Sequence of Cellular tumor antigen p53 (Homo sapiens) (P04637 whole entry, looked up, the tested form may be a part): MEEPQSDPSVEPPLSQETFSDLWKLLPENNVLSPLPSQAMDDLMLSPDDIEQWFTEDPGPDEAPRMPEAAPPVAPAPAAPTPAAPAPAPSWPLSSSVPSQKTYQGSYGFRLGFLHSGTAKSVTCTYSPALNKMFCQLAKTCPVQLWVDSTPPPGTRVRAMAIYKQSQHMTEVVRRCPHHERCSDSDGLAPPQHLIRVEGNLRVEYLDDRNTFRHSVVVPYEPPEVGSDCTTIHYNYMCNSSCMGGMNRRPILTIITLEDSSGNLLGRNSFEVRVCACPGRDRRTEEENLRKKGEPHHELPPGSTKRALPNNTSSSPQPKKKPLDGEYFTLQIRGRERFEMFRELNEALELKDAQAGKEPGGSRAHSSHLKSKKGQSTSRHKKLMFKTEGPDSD
Summary of the method: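 In HepG2 cells, reporter transcription units under cis-regulatory promoters were transiently introduced. Following 24 h treatment, RNA was processed to labelled, digested cDNA fragments read by capillary electrophoresis; fitting was bidirectional versus DMSO.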

[14] = target: Hepatocyte nuclear factor 4-alpha (Homo sapiens) (UniProt P41235); assay: ATG_HNF4a_TRANS: Attagene TRANS-FACTORIAL HepG2 Assay for human Hepatocyte Nuclear Factor 4 alpha (HNF4a) (AID 2282982; active = hit-call score of the fitted dose curve at least 0.9, where 1 is the maximum); details: HepG2 HNF4a transactivation reporter, mRNA readout
Sequence of Hepatocyte nuclear factor 4-alpha (Homo sapiens) (P41235 whole entry, looked up, the tested form may be a part): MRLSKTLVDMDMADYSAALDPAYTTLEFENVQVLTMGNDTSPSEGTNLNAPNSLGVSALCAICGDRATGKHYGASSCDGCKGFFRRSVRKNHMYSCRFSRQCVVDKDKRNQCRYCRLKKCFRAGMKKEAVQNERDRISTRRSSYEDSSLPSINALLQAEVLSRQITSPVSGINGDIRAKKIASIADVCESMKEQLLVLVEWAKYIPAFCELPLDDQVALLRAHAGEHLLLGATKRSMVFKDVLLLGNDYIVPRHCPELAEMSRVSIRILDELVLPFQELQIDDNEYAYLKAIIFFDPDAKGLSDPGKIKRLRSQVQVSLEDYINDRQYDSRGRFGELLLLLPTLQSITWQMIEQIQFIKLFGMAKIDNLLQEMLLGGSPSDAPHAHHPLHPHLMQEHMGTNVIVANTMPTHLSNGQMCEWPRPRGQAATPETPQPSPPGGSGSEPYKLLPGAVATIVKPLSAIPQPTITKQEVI
Summary of the method: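 Using HepG2 liver cells transfected with GAL4-UAS reporter units, chemical-induced mRNA increases were assessed after 24 hours. Fluorescent RT-PCR fragments were separated by capillary electrophoresis and compared with DMSO negative controls.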

[15] = ATG_M_32_TRANS: Attagene TRANS-FACTORIAL HepG2 Assay for M32 Transcription Factor (Internal Marker) (AID 2282984; active = hit-call score of the fitted dose curve at least 0.9, where 1 is the maximum); details: HepG2 Attagene TRANS M32 internal marker reporter
Summary of the method: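 Fluorescence-detected mRNA induction, HepG2 liver cells, 24 h after dosing. Multiple GAL4-UAS reporter units introduced by transient transfection; background-control endpoint analysed for gain of signal against DMSO.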

Measured: AC50

CCCCCCCOC(=O)CCC
inactive: [1] | [2] | [3] | [4] | [5] | [6] | [7] | [8] | [9] | [10] | [11] | [12]

C=CC(C)(CCC=C(C)C)OC(=O)C(C)C (stereo not drawn)
inactive: [1] | [2] | [4] | [5] | [6] | [7] | [8] | [9] | [10] | [12] | [13]
active: [11] 100 µM

CC(C)c1ccc(C=O)cc1
inactive: [1] | [3] | [14] | [4] | [15] | [5] | [6] | [7] | [8] | [9] | [10] | [11] | [12] | [13]

CCC(CO)CO
inactive: [1] | [3] | [14] | [15] | [5] | [6] | [7] | [8] | [9] | [10] | [11] | [12] | [13]

CNC(=S)NN
inactive: [1] | [2] | [3] | [15] | [5] | [6] | [7] | [8] | [9] | [11] | [12] | [13]
